Reference: the supplement of paper PMC3334620
Whole data set: some 33,000 sequences, median “E-score (-0.5 to 0.5)” near -0.011, cut for the highest 2% near 0.28. Many of the other results were omitted from the sample, so the highest values are more common in it than they were.

The sequences below were run against T1, Gcr1 (UniProt P07261) (assay: PBM E-score (8-mer binding enrichment) (E-score (-0.5 to 0.5)); higher = stronger / more preferred TF binding). Conditions: protein concentration: 100 nM; construct: GST-full length.
T1 sequence: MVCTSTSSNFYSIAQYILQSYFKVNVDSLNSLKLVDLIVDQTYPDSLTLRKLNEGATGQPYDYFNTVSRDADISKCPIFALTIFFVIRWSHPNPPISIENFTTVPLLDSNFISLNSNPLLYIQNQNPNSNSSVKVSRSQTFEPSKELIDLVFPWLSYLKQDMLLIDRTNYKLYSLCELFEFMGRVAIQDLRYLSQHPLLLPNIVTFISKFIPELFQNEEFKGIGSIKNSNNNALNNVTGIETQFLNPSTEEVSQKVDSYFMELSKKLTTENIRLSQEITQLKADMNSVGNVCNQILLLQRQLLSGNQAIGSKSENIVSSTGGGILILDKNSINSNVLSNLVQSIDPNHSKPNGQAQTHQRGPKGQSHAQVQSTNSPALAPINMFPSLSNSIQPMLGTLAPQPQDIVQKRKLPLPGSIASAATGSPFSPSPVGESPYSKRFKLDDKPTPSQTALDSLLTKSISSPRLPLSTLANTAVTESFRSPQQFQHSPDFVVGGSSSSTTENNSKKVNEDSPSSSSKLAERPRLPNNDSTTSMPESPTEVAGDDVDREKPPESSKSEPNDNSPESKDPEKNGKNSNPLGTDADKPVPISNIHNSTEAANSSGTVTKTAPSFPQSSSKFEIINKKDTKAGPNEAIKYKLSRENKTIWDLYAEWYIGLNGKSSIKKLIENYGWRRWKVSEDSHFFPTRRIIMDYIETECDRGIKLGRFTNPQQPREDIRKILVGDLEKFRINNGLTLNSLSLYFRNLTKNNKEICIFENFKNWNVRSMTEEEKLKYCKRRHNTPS
Experimental: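 Universal 'all 10-mer' protein binding microarrays (Agilent AMADID 015681) probed with GST-tagged S. cerevisiae TFs (full-length or DBD) made by in vitro transcription/translation (PURExpress), about 100-200 nM. Bound TF was detected with fluorescent anti-GST. Each ungapped 8-mer (which stands for itself and its reverse complement) is scored by the PBM enrichment score (E-score), a modified Wilcoxon-Mann-Whitney statistic from -0.5 to +0.5, computed with the Universal PBM Analysis Suite. Scale: above 0.35 generally sequence-specific binding.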

Sequence | PBM E-score
GCCACTTA | 0.184
CGCAGCCG | 0.0939
AAGAATCA | 0.142
TAAGCTAA | -0.153
AGGCCAGC | -0.196
CAGCATCA | -0.00923
CTAGCTTA | -0.172
ACTATTGC | 0.0299
CGTAGGGC | -0.108
AAGGGAAC | 0.0126
AACACCCA | -0.0911
CTGGCATC | 0.304
AACTGGAA | 0.342
AGCAGCCT | 0.369
ACGGTGGG | 0.116
TACCGTGA | 0.0127
GCTTCTGA | 0.0646
AGCAGCAG | -0.0192
ATTTGGGG | 0.23
AGTTGAAT | -0.0577
AAAGAGAA | 0.022
AGGCGTCA | -0.194
AGCACACC | -0.188
ACACACTC | 0.0505
GTTTTGTA | 0.0369
ATGGCATC | 0.175

Sequence | PBM E-score
TGGACCCA | 0.104
GCGAAGAC | -0.133
AGGATCCA | 0.263
CTGGAAAA | -0.00671
ACCAGGAA | 0.0492
CCCACAAA | 0.305
GGAATCTA | 0.357
TGTAGACA | -0.0678
ACAGCTCA | -0.146
GGAGTAAC | -0.116
CCAAGCCG | -0.0556
GGTGGTCA | -0.132
TGGATAAA | 0.11
GCCTGTGA | 0.0496
CTAGTGGA | 0.298
ACCACTGA | 0.0982
ATGTGGTC | -0.0553
CGGCGTCC | 0.412
GAAGAAGA | 0.183
CTGGATTC | 0.361
TGGAGCCA | 0.205
AACGTCGC | -0.00983
GCAACCAC | 0.267
AACCATAG | -0.00302
GCCGGCTA | -0.145
ATTAGACC | -0.13

Sequence | PBM E-score
CTGGATCA | -0.0687
CCTTCCAC | 0.208
AGACGCCC | 0.259
CTATGCGA | -0.14
GCAGCAGC | 0.307
AGCCATGC | -0.346
GCGTTCAC | 0.00885
ACTTCTTA | 0.104
ACTGGGTC | -0.0289
TTCAGAAA | 0.12
GGATGCTA | 0.44
CAGAAGCA | 0.0126
CTGATGGC | -0.068
CTGGCGTC | 0.279
TGAAAGCA | 0.00794
AGCTTCAT | 0.0447
CCTCTCGC | -0.0389
ACAAGATC | 0.0465
ATTTGTCC | -0.109
AAGGCGCC | 0.258
CGGGGTCA | -0.096
CACGGTAA | -0.233
CACGCCGC | 0.151
GAAGCGTC | 0.268
GGCTTCTA | 0.297
GTCACCAA | 0.0813

Sequence | PBM E-score
ATCCCCCG | 0.175
GAGAGTGA | -0.261
AAGATGCA | 0.0396
ACGGCATC | 0.2
GAGCCCCA | 0.169
AAGAGGAT | 0.0595
CGCACCCG | 0.0194
GAGGTTCC | 0.269
CGTGGGGA | 0.0446
ATATGAGG | 0.033
AGAACCGG | 0.214
CGAGCGGA | -0.113
AACAGGTA | 0.269
ACCTTCCC | -0.00014
AGGAAGCG | 0.354
CGGGCATC | 0.282
AAAGAATA | -0.0583
ACATACTG | 0.0904
TATGAAAA | 0.131
AGAGCTGG | -0.143
GCGCCTAA | 0.407
CAAAGTGG | 0.00098
GCGCATAC | 0.0321
GCGTCTTA | 0.239
AACTTCGT | 0.173
ACCCAAAT | 0.233

Sequence | PBM E-score
ATAGGATA | -0.0284
ATTGGGGC | 0.124
GACCCCCC | -0.241
TACCGGAA | 0.341
GCCAGCCA | -0.0514
CAACTGGA | 0.212
CCGGACGC | 0.31
AAAGGAAG | 0.361
CCGGCAAC | 0.318
GCCTCTCA | -0.0769
CATCGACG | -0.0993
GGATTGAC | -0.0943
ATTGAAGA | 0.0516
GTTTGGAA | 0.202
GCATCCCA | 0.309
AGCTCTAA | -0.108
ATTCAGGA | 0.282
ACACGCAA | 0.127
TCGTTTCA | 0.077
TTAACCAA | -0.0373
AGCTTCCG | 0.433
CCACTACG | 0.323
ATTCCTGA | 0.299
AATACTGT | 0.0108
CAGAGAAA | -0.0752
GGGTGCCA | 0.414

Sequence | PBM E-score
CAACTCAA | 0.0769
GAGATTCA | -0.0394
AAAAAGCT | -0.183
CCGACCCA | -0.0324
ACCCACAC | -0.0404
GTAGCTGA | -0.023
GCACCTGA | 0.0656
GGCCTCCA | 0.172
CTTCAGCA | -0.0569
AACGCTGC | 0.0719
ATAGATTC | 0.114
AGAAGCCT | 0.273
GACAAGAC | 0.0539
CCCAACGG | -0.0188
AGGACGCC | 0.453
CGGGTTAC | -0.0158
AGGCGCTC | -0.0859
AATTCCAT | 0.191
CGCTTCTA | 0.259
CCCCTCAC | -0.0282
CATTCCAA | 0.0418
AAATTCAG | 0.169
TACTTCCA | 0.121
CACATCCA | 0.0944
AGGTTGCC | 0.28
TTCCTAAA | 0.36

Sequence | PBM E-score
AGACGAAG | 0.335
GCACCACC | -0.0802
ATTCCACA | 0.247
AGTTGGCG | 0.0665
ATCCAATA | 0.303
AACTGGAC | 0.198
ACCAACGG | -0.0789
AGGCTTCG | 0.00576
GATACCAC | 0.329
CCCACCAG | 0.0742
CGGATTCC | 0.463
GCACCCAC | 0.397
AGGCTTGG | 0.0323
CATTGAAC | 0.0331
TAAGCCGA | -0.177
CCGCATCG | -0.0819
AAGCAGCC | 0.308
CCTCTATA | 0.266
CCTAGGTC | -0.17
AGTGGACG | 0.315
